TRPV1 ag: human TRPV1 agonism | Q8NER1 | TRPV1-expressing cells, Fluo-8 calcium influx, agonist mode | activation, % at 8.33 µM | hit rate 0.19% among 320,000; in the data active = activation above about 80%; inconclusive = between about 30% and that limit; also: 0% is about no effect
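Cells expressing TRPV1 were dye-loaded with Fluo-8 and read kinetically: 10 s baseline, 3 min after compound (agonist portion), then 2 min after EC20 capsaicin (allosteric enhancer portion). Calcium-bound dye fluorescence at 480/520 nm.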
TRPML1 blocker: inhibitors of human TRPML1 channel | TRPML1-inducible cells, Ca2+ dye fluorescence, FDSS; active compounds read low; inhibition of EC80 agonist-evoked calcium signal | hit rate 0.02% among 390,000 | activity change, negative = inhibition, % (concentration not given with the values) | Q9GZU1; in the data active = activity change below about -50%; inconclusive = between about -30% and that limit;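 also: stimulus is agonist 54-4 at its EC80 concentration; % is scaled to controls: 0 for no effect and ±100 for the full control effect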
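Tet-induced TRPML1-DL cells loaded with Ca8 no-wash calcium dye were read kinetically on FDSS. Compound addition was followed by EC80 agonist 54-4 (4 uM final); inhibition was read over 110 s.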
TRPML1 ag: human mucolipin-1 channel agonism | hit rate 0.12% among 410,000 | Q9GZU1 | activation, % (test concentration not listed) | TRPML1-expressing cells, Ca2+ dye fluorescence, FDSS; in the data active = activation above about 50%; inconclusive = mostly about 30% to 49%; also: 0% is about no effect
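Tetracycline-induced TRPML1-DL cells are seeded and incubated overnight before loading with a no-wash Ca2+ dye and quencher. Agonist activity is taken from the 110 s fluorescence read following compound pin-transfer on an FDSS, before EC80 54-4 challenge.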
KCNH2 3.1 inh: inhibitors of human KCNH2 3.1 potassium channel isoform; U2OS KCNH2 3.1, thallium flux FluxOr; active compounds read low; activity change, % (tested at about 1.8 µM); hit rate 0.95% among 340,000; AID 720553;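 active = maximum activity change below -70%; inconclusive = maximum activity change from -70% to -50%; inactive = maximum activity change above -50%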;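 also: thallium influx rate constant from kinetic fluorescence after stimulation buffer; % is scaled to controls: 0 for no effect and ±100 for the full control effect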
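Thallium flux read-out: FluxOr dye with Red40 quencher in HBSS/HEPES, 45 min at RT. Rate constants from kinetic reads were normalized to positive and negative DMSO controls. Cells: U2OS virally expressing the 3.1 isoform.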
KCNH2 WT inh: KCNH2 (human, wildtype) channel inhibition. Q12809. U2OS, BacMam KCNH2, thallium flux FluxOr; active compounds read low. activity change, % at 1.84 µM. hit rate 0.37% among 340,000. AID 720551;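 active = maximum activity change below -70%; inconclusive = maximum activity change between -70% and -50%; inactive = maximum activity change above -50%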; also: % is scaled to controls: 0 for no effect and ±100 for the full control effect
Target sequence (Q12809 whole entry, looked up): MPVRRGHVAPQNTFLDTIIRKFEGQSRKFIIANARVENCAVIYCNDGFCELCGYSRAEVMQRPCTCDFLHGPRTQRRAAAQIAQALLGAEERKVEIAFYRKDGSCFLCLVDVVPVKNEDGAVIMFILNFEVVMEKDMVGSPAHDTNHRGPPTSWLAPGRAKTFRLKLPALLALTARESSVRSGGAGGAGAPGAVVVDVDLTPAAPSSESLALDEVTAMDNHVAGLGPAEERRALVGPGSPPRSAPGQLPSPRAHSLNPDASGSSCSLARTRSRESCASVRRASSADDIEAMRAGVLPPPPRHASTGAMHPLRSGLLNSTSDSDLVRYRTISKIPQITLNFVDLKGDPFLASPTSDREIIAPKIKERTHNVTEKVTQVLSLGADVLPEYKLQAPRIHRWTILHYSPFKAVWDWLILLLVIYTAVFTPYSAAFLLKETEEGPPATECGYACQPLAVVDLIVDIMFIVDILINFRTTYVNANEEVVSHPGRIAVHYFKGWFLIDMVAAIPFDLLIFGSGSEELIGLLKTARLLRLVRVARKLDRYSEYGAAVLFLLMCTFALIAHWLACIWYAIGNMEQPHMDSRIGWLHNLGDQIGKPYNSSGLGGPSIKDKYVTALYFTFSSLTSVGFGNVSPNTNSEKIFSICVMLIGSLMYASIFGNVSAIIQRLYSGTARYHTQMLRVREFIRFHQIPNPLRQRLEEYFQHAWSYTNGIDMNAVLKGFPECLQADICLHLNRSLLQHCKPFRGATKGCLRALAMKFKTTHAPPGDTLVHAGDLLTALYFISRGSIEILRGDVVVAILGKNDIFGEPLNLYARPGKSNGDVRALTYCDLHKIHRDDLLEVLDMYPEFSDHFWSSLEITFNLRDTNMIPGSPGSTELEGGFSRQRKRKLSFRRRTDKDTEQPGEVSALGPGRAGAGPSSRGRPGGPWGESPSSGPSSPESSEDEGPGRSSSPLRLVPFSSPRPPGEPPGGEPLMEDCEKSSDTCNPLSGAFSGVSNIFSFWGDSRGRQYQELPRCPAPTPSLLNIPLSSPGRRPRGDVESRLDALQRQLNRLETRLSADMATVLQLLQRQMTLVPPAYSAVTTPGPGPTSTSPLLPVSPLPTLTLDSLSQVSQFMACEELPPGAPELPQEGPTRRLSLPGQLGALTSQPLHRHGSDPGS
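U2OS cells were transduced with wild-type KCNH2 virus (2.03 x 10^8 / mL) for 4 h at room temperature, then cultured overnight at 37 C. Thallium flux was read with FluxOr dye. Rate constants were normalized to DMSO controls.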
TRPV1 potentiator: potentiators of human vanilloid receptor 1 (TRPV1) | Q8NER1 | TRPV1-expressing cells, Fluo-8 calcium influx, capsaicin EC20 potentiation | potentiation, % at 8.33 µM | hit rate 0.02% among 320,000; in the data active = potentiation above about 80%; inconclusive = between about 30% and that limit; also: 0% is about no effect
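Cells expressing TRPV1 were dye-loaded with Fluo-8 and read kinetically: 10 s baseline, 3 min after compound (agonist portion), then 2 min after EC20 capsaicin (allosteric enhancer portion). Calcium-bound dye fluorescence at 480/520 nm.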
* = called active by the depositor; u = inconclusive; x = no result shown. The list is not random: actives were taken first. Their share in the collection is about 1.3%.

SMILES	TRPV1 ag	TRPML1 blocker	TRPML1 ag	KCNH2 3.1 inh	KCNH2 WT inh	TRPV1 potentiator
Cc1ccc(Cl)cc1N1CCN(C(=O)CCS(=O)(=O)c2ccc3c(c2)oc(=O)n3C)CC1	x	17	-1	x	x	x
CN(C)CC(O)COC(c1ccc(Cl)cc1)c1ccc(Cl)cc1 (configuration not stated)	8	16	4	-88*	-43	9
O=[N+]([O-])c1ccc(-c2ccc(S(=O)(=O)NCCN3CCCC3)cc2)cc1	3	-2	0	-90*	6	9
O=C(NCc1ccccc1)N1CCN(c2ccccc2)CC1	u	-8	0	-17	-7	-5
CCOC(=O)[C@H]1[C@H]2COc3ccccc3[C@@H]2N2C(=O)c3ccc(C)cc3NC(=O)[C@@]12C	93*	-7	0	30	0	-4
Cc1cc(OCCCCCN2CCCC2)ccc1Cl	0	-2	2	-86*	75	5
Cc1cccc(NC(=O)N2CCC(n3nnc4cc(C)ccc43)CC2)c1	u	-3	1	1	15	-11
COc1ccc(CNc2oc(COc3ccccc3)nc2C#N)cc1	u	13	5	-78*	-17	6
COc1cc(CN2CCC(CO)(CCOc3ccccc3)CC2)cc(OC)c1OC	4	29	1	6	x	5
CN(C)CCCNC(=O)/C=C/c1ccc2c(c1)OCO2	-8	1	1	14	-74*	-3
O=C(Nc1ccc(F)cc1)c1ccc2ncsc2c1	93*	6	0	-12	8	-19
O=C(Nc1ccccc1N1CCN(C(=O)c2ccc(Cl)cc2)CC1)c1ccc(Br)cc1	11	88	-1	-91*	-12	-15
Cc1nc(N2CCN(C)CC2)c2nnn(Cc3ccccc3)c2n1	x	x	-1	x	x	x
COc1ccc(CN2CCC(CO)(CCOc3ccccc3)CC2)cc1C	6	2	0	-125*	-13	-4
O=C(c1ccc2c(c1)OCCO2)C1CCN(C(=O)c2ccc(F)cc2)CC1	2	52	0	5	-159*	-12
COc1cc(NC(=O)CSc2nc3nc(C)c(Cc4ccccc4)c(C)n3n2)cc(OC)c1OC	x	-15	-1	x	x	x
CCCCN(C)C1=CC2=CC(=C(C#N)C#N)CCC2CC1 (configuration not stated)	101*	-64*	125*	-102*	-87*	-2
COc1ccc(S(=O)(=O)N2CC3CCCN3c3cc(C(F)(F)F)ccc32)cc1 (configuration not stated)	-1	-9	16	-12	-8	3
O=C(Nc1cccc(NC(=O)c2cccnc2)c1)c1cccnc1	3	28	0	-6	2	5
O=C(NC(CC(=O)N1CCN(c2ccc([N+](=O)[O-])cc2)CC1)c1ccccc1)c1ccccc1Cl (configuration not stated)	2	10	2	-107*	-117*	-13
NS(=O)(=O)c1ccc(CCNC(=O)C2CCCN(S(=O)(=O)c3cccnc3)C2)cc1 (configuration not stated)	-1	3	0	2	-8	0
O=C(Cc1ccc2ccccc2c1)NO	x	x	0	x	x	x
Cc1cccn2c(CNC3CCCc4ccccc43)c(C(=O)N3CCCCC3)nc12 (configuration not stated)	8	7	-1	-182*	-3	-7
COc1cc(OC)c(OC)cc1CN1CCC(O)CC1	0	14	2	-90*	3	5
COc1ccc(NC(=O)Cn2c(=O)n(-c3ccc(Cl)cc3)c(=O)c3c(C)c(C(=O)N(C)C)sc32)cc1Cl	x	-13	1	x	x	x
SMILES	TRPV1 ag	TRPML1 blocker	TRPML1 ag	KCNH2 3.1 inh	KCNH2 WT inh	TRPV1 potentiator
CCCCOc1ccc(C(=O)Nc2cc(-c3cn4cccnc4n3)ccc2OC)cc1	x	14	0	x	x	x
CCCCN(C(=O)Cc1ccc(S(=O)(=O)N2CCOCC2)s1)c1c(N)n(CCCC)c(=O)[nH]c1=O	-3	2	-1	-4	-75*	11
CCN(CC)CCCNC(=O)c1cn(CC)c2ccc(S(=O)(=O)N(C)C3CCCCC3)cc2c1=O	-1	5	0	-7	10	10
Cc1ccc(NC(=O)c2sc3nc(C)nc(N4CCN(c5ccccn5)CC4)c3c2C)c(C)c1	9	-19	u	-70*	-8	-11
CC(C)c1ccc(CN2CCC(n3nccc3NC(=O)C3CCCC3)CC2)cc1	x	6	0	-72*	7	x
CCN(CC)c1ccc(/C=C/C2=C3C=CC=CC3NC=C2)cc1 (configuration not stated)	x	x	18	x	x	x
CCOC(=O)C1(CCOc2ccccc2)CCN(Cc2cccc(OC)c2O)CC1	21	5	0	-113*	-102*	-15
Cc1ccc(-c2nc(CS(=O)CC(=O)NC3CC3)c(C)o2)cc1 (configuration not stated)	3	-8	2	13	-5	8
O=C(Nc1ccc(F)c(Cl)c1)N1CCN(C(=O)c2nsc3ccccc23)CC1	x	14	2	x	x	x
Cn1ccc2c(N3CCCCC3)cc3c(c21)C1CCC3C1 (configuration not stated)	x	-24	57*	x	x	x
CC(C)N(C)C(=O)c1ccc(OC2CCN(CCc3ccccc3)CC2)cc1	1	-1	0	-87*	14	10
OCCNc1nc(N2CCCCC2)nc2ccccc12	-3	7	0	-21	0	0
CCCCNC(=O)C(C#N)c1nc2ccccc2nc1N1CCN(Cc2ccc3c(c2)OCO3)CC1 (configuration not stated)	x	-2	5	-17	-16	x
CN[C@H](C)CCC=C(C)C	x	x	-1	x	x	x
CCCNC(=O)Cn1c(=O)/c(=C\c2ccc(-c3ccc([N+](=O)[O-])cc3)o2)s/c1=C\C(=O)C(C)(C)C	u	-13	127*	-23	-6	18
COc1ccc(N2CCN(CCCn3c(=S)[nH]c4ccccc4c3=O)CC2)cc1	25	5	1	-80*	-118*	-18
COc1cccc(NC(=O)Cn2c(=O)n(-c3ccc(C)cc3)c(=O)c3ccccc32)c1	x	6	1	x	x	x
CN1CCN(c2ccc(NC(=O)c3sc4ccccc4c3Cl)cc2)CC1	3	5	-1	-74*	-38	8
O=C(Nc1ccccc1C(F)(F)F)N1CCC(n2c(=O)[nH]c3ccccc32)CC1	-2	0	0	7	8	5

Assay outcomes from PubChem BioAssay.
